Screening data from PubChem BioAssay.
This is a sample that favours compounds with a hit; in the whole collection about 4.3% have one here.
CR mimetic SO: caloric restriction mimetics inhibiting age-related superoxide in yeast | superoxide response (% of plate mean), % at 10 µM | S. cerevisiae aged cells, superoxide DHE fluorescence; stronger effect = lower value | 0.18% of 330,000 active | AID 2690;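 active = superoxide response under a set limit, about three screen SD below normal, cut at about 65% in these data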;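 also: yeast aged for seven days with compound at 30 °C before DHE staining; 100% = average MFI of all compound-treated wells on the plate with controls excluded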
dFosB act-1: activators of mouse delta FosB homodimer. P13346. purified delta FosB, TAMRA-CDK5 oligo fluorescence polarization; percent of positive-control signal above neutral wells. activation, % at 25 µM. 0.99% of 340,000 active;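 active = mean activation above about 17%, with every replicate also reaching it, limit read from the data, passing the limit was not always enough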
Target sequence (P13346 whole entry, looked up): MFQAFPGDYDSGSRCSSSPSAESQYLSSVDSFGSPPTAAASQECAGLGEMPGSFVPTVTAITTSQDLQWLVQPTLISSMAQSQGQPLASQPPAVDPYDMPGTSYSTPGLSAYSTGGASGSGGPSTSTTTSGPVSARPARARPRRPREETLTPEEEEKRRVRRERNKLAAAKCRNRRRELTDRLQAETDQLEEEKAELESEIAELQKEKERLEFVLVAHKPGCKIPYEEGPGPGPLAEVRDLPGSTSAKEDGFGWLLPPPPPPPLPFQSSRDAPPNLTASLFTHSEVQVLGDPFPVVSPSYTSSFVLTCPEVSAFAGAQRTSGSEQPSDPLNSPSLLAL
NALP1 yeast inh: inhibitors of NALP1 inflammasome in yeast | S. cerevisiae NALP1/ASC/caspase-1 growth, X-gal OD620, 72 h | inhibition, % at 10 µM | 0.61% of 280,000 active; in the data active = inhibition mostly above about 24%, no sharp cut-off; inactive = mostly below about 32%
NR3A LBD binder: modulates the human NR3A ligand-binding domain; NR3A LBD differential scanning fluorimetry, Tm shift; 0% = protein alone, 100% = glycine-bound protein; Tm shift relative to glycine control, % at 25 µM; 2.5% of 340,000 active; AID 1259313;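 active = melting temperature shift of at least 10% of the positive control shift, at one fixed dose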
UBC13 polyUb: blocks human UBC13 polyubiquitin chain formation. TR-FRET. inhibition, % at 20 µM. 0.47% of 330,000 active. AID 485273; in the data active = inhibition above about 45%, passing the limit was not always enough
Target sequence (P61088 whole entry, looked up): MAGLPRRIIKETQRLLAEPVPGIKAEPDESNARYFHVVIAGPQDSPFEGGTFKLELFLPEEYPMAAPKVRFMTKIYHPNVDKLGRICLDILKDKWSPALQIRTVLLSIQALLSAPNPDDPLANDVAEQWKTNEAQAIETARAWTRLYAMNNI
dFosB act-2: delta FosB (mouse) homodimer activation; shares compounds with dFosB act-1; purified delta FosB, TAMRA-CDK5 oligo fluorescence polarization; normalised: neutral wells 0, positive control 100; activation, % at 24.9 µM; 2,400 tested, under 10 active; AID 588690;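 active = highest replicate activation at or above 34% and every replicate reaching that threshold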;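 also: higher polarization means more probe DNA bound by delta FosB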
An asterisk follows results filed as active; i = inactive; ? = inconclusive; / = no result given.

SMILES	CR mimetic SO	dFosB act-1	NALP1 yeast inh	NR3A LBD binder	UBC13 polyUb	dFosB act-2
CC1CCN(C(=O)C2CCN(c3ncnc4c3nc3n4CCCCC3)CC2)CC1	89	-8	-4	-2	35	/
CNC(=O)c1cnc(-c2ccccc2)nc1-c1ccccc1	105	1	1	0	1	/
CCc1ccc(Nc2n[n+](-c3ccccc3)c(-c3ccc(SC)cc3)s2)cc1	105	31*	11	-26	9	0
COCCCNC(=O)Cn1ccc(N)nc1=O	100	3	/	3	3	/
CC1=CC(C)(C)N(C(=O)CN2C(=O)c3ccccc3C2=O)c2ccc(C)cc21	101	-16	-22	1	3	/
CN(C)c1ccc(NC(=O)CN2CCc3ccccc3C2)cc1	94	-11	30	-1	-7	/
O=c1[nH]c(SCc2ccc(F)cc2)nc2c1cnn2-c1ccc(F)cc1	99	35*	21	2	-18	2
CC(=O)c1ccc(N(C(=O)CS(=O)CC(=O)Nc2ccc(F)cc2)C(C(=O)NC2CCCCC2)c2cccs2)cc1 (configuration not stated)	102	20*	25	-2	-8	1
COc1ccc(C(=O)CN2CCN(CCN3C(=O)c4cccc5cccc(c45)C3=O)CC2)cc1	109	42*	/	0	4	7
CCN(CC)S(=O)(=O)c1ccc(N2CCOCC2)c(NC(=O)C2=COCCO2)c1	90	-3	8	1	-1	/
CN(C)CCN(C(=O)/C=C/c1cccs1)c1nc2c(F)cc(F)cc2s1	100	53*	59*	2	28	4
O=[N+]([O-])c1ccc(C2CN=C(Nc3ccccc3)S2)cc1 (configuration not stated)	106	-12	2	-2	9	/
COc1ccc(-c2noc3c2-c2nc(-c4c(F)cccc4F)sc2CC3)cc1	109	-2	15	3	12	/
Cc1ccsc1C(=O)NNC(=O)c1cccc(S(=O)(=O)N2CCCC2)c1	79	3	/	0	3	/
CCOc1cc2[nH]c(=S)n(Cc3ccc(C)o3)c(=O)c2cc1OCC	108	34*	-6	-4	1	3
Oc1oc(-c2ccccc2Br)nc1C=Nc1ccc(Br)cn1	108	47*	13	4	-17	-2
CCOC(=O)c1cc2c(N)c(C(=O)c3ccc(Br)cc3)sc2[nH]c1=O	89	22*	-5	3	-8	0
COc1ccc(-c2nnc(SCC(=O)Nc3cccc(Cl)c3)o2)cc1	117	38*	14	9	7	3
C/C(=C\C=C(C#N)C#N)c1cc(C#N)c(N)o1	/	84*	21	-1	i	?
CCOc1ccc(-c2c(C(=O)N/N=C/c3ccc(Cl)cc3)nnn2-c2nonc2N)cc1	135	45*	6	13*	3	5
Cc1ccc2nc(-c3ccc(NC(=O)CSc4ccccc4)cc3)[nH]c2c1	105	25*	38	29*	-8	5
Cc1ccc(C(=O)CCC(=O)NNC(=O)c2ccccc2O)cc1	87	23*	/	0	12	-1
CCCCn1c(SCC(=O)NCc2ccco2)nc2ccccc2c1=O	100	18*	1	1	12	5
O=C(COC(=O)CNC(=O)c1ccc(Br)cc1)Nc1nnc(-c2ccccc2)o1	100	20*	/	-1	2	-1
CC1CCCCN1C(=O)CSc1nnc(-c2cccnc2)o1 (configuration not stated)	101	-5	4	0	4	/
SMILES	CR mimetic SO	dFosB act-1	NALP1 yeast inh	NR3A LBD binder	UBC13 polyUb	dFosB act-2
COc1cc(C)c(S(=O)(=O)N2CCN(C)CC2)cc1C	114	-2	17	-1	3	/
CCOc1ccccc1/C=C(/NC(=O)c1ccccc1)C(=O)NC(C)c1ccccc1 (configuration not stated)	104	0	37	-8	-6	/
Cc1ccc2occ(/C=N/NC(=O)c3ccc(O)cc3)c(=O)c2c1	99	52*	-32	4	5	2
O=C(Nc1ccc(F)cc1)Nc1ccc(Cl)cn1	104	42*	-2	-16	9	1
O=C(Nc1cccc(C(F)(F)F)c1)c1cccnc1NCCO	103	-6	-15	0	1	/
CCc1c(C(=O)N/N=C/c2ccc(OCc3ccc(F)cc3)c(OC)c2)nnn1-c1nonc1N	94	?	12	-2	-7	/
Nc1nc2ccccc2n1C(=O)c1cccs1	102	5	3	1	9	/
Cc1ccc(SCc2c(C(=O)N/N=C/c3ccc4c(c3)OCO4)nnn2-c2nonc2N)cc1	114	52*	11	31*	-4	1
O=C(Nc1cc(Cl)ccc1Cl)c1cc(-c2ccco2)on1	114	18*	9	-3	-4	-4
Cc1cccc(C)c1NC(=O)Cn1nc(-c2ccccc2)nc1-c1ccccc1	117	45*	27	-2	-8	1
COC(=O)NC(NC(=S)Nc1cccc(C)c1)C(Cl)(Cl)Cl (configuration not stated)	110	-2	-3	-16	5	/
O=Cc1ccc(C(=O)OCC(=O)NC(=O)Nc2ccccc2F)cc1	108	-15	/	1	-14	/
O=C(Nc1ccc(-c2nc3ccccc3[nH]2)cc1)c1ccc2c(c1)OCO2	89	58*	9	30*	7	-1
C/C(=N\NC(=O)C1CC1c1ccccc1)c1ccc(C)s1 (configuration not stated)	98	-4	-1	2	9	/
COc1ccc(N(CC(=O)NCC2CCCO2)S(=O)(=O)c2ccccc2)cc1OC (configuration not stated)	97	-3	1	-2	6	/
Cc1ccc(-c2csc(/C=C3\SC(C)C(=O)N3CC(=O)Nc3ccccc3F)n2)cc1 (configuration not stated)	109	18*	/	5	-28	0
O=C1CC(C(=O)Nc2ccc(Cl)cc2)S/C(=N\N=C\c2ccco2)N1 (configuration not stated)	108	45*	/	-3	-3	0
Cc1ccc(C)c(NC(=O)/C(C#N)=C/c2cn(CC(=O)NCc3ccco3)c3ccccc23)c1	100	-7	40	9	-15	/
O=C(COc1c(Br)cc(Br)cc1Br)N/N=C/c1ccco1	97	31*	18	-3	-10	5
CCC(C(=O)N1CCOCC1)n1nc(C)c2c(C)n(-c3ccccc3)nc2c1=O (configuration not stated)	96	3	26	2	-1	/
COc1ccc(/C=C2\SC(=S)N(CC(=O)OCC(=O)Nc3cc(Cl)cc(Cl)c3)C2=O)cc1	102	-6	/	7	-1	/
CC1CCc2c(sc(NC(=O)CSc3nc(N)cc(=O)[nH]3)c2C(N)=O)C1 (configuration not stated)	/	6	/	-2	-4	/
CC(C)[C@H](NC(=O)c1ccccc1)C(=O)OCC(=O)c1c(N)n(C)c(=O)n(C)c1=O	95	-3	/	-1	-6	/
